Test results from the antibiotic and cytotoxicity screens of Wong et al. (2023).
The whole screen tested about 39,000 compounds, of which about 1,500 (3.8%) were called active. This excerpt belongs to a sample that is enriched for actives.

system: HSkMC (human skeletal muscle cells); assay: cytotoxicity call (relative viability < 0.9); details: 10 µM

| Compound | cytotoxicity call |
| --- | --- |
| CCCNC(=O)N[C@@H]1C=C[C@@H](CC(=O)N2CCN(C)CC2)O[C@@H]1CO | inactive |
| C[C@@H]1CN([C@@H](C)CO)C(=O)Cc2cc(NC(=O)Nc3ccc(C(F)(F)F)cc3)ccc2O[C@@H]1CN(C)Cc1ccc(C(=O)O)cc1 | inactive |
| COc1ccc(CN(C)C[C@@H]2Oc3ccc(NS(=O)(=O)c4c(C)noc4C)cc3CC(=O)N([C@H](C)CO)C[C@H]2C)cc1 | inactive |
| COc1cc(C2c3cc4c(cc3C(OC3OC5COC(C)OC5C(O)C3O)C3COC(=O)C23)OCO4)cc(OC)c1O (centres undefined) | inactive |
| COc1cc(CO)c(CC(=O)NN)cc1OC | inactive |
| CCCNC(=O)Nc1ccc2c(c1)OC[C@@H](C)N(C(=O)C1CCOCC1)C[C@@H](C)[C@@H](OC)CN(C)C2=O | inactive |
| C[C@H](CO)N1C[C@H](C)[C@@H](CN(C)Cc2ccc3c(c2)OCO3)Oc2ccc(NC(=O)Nc3ccc(C(F)(F)F)cc3)cc2C1=O | active |
| CN1CCN(C(=O)C[C@H]2CC[C@@H]3[C@H](COC[C@@H](O)CN3S(=O)(=O)c3cccc(F)c3)O2)CC1 | inactive |
| CCc1ccc(/C=C2\SC(=O)N(CCCCCCNC(=O)c3ccccc3Nc3ccc([N+](=O)[O-])c4nonc34)C2=O)cc1 | active |
| O=C(O)CN1C(=O)c2cccc3cccc(c23)C1=O | inactive |
| COc1ccccc1C#Cc1ccc2c(c1)O[C@H](CN(C)Cc1cncnc1)[C@H](C)CN([C@@H](C)CO)S2(=O)=O | inactive |
| O=c1/c(=C/c2cccc(Cl)c2)c2cccc3cccc1c32 | inactive |
| O=C(N[C@@H](c1ccc(-c2ccccc2)cc1)c1cnccn1)C1CCN(Cc2ccc(Oc3ccccc3)cc2)CC1 | inactive |
| CC(=O)N(C)C[C@@H]1Oc2ncc(C#C[C@@H](C)O)cc2C(=O)N([C@@H](C)CO)C[C@@H]1C | inactive |
| COc1cccc(C#Cc2ccc([C@H]3[C@H](CO)N4C(=O)CN(S(=O)(=O)c5ccccc5C)C[C@@H]34)cc2)c1 | inactive |
| C[C@H]1CN([C@@H](C)CO)C(=O)c2cc(NC(=O)CCCCCC(=O)Nc3ccccc3N)ccc2O[C@@H]1CN(C)S(C)(=O)=O | inactive |
| C[C@H](CO)N1C[C@H](C)[C@@H](CN(C)Cc2ccc(C(F)(F)F)cc2)Oc2ccc(NC(=O)Cn3cnnn3)cc2CC1=O | inactive |
| CNC(=O)N1CCC(C(N)=O)CC1 | inactive |
| COc1ccc([Si](C)(C)[C@@H]2[C@@H](CCO)O[C@]3(C(=O)N(Cc4ccc(N(C=O)c5ccccc5)cc4)c4ccccc43)[C@H]2C)cc1 | inactive |
| C[C@H]1CN([C@@H](C)CO)S(=O)(=O)c2ccc(/C=C/c3ccccc3)cc2O[C@@H]1CN(C)C(=O)CN1CCOCC1 | inactive |

| Compound | cytotoxicity call |
| --- | --- |
| COc1ccc(S(=O)(=O)N(C)C[C@@H]2Oc3ccc(NC(=O)Cc4ccccc4)cc3C(=O)N([C@@H](C)CO)C[C@@H]2C)cc1 | inactive |
| CN(C)CCCNC(=O)C[C@H]1CC[C@H]2[C@@H](COC[C@H](O)CN2C(=O)Nc2cc(Cl)cc(Cl)c2)O1 | inactive |
| C[C@H](CO)N1C[C@H](C)[C@@H](CN(C)Cc2ccc(C(F)(F)F)cc2)Oc2ccc(NC(=O)Nc3ccc4c(c3)OCO4)cc2CC1=O | active |
| NC(=O)C1N=CN([C@@H]2O[C@H](CO)[C@@H](O)[C@H]2O)C1=O (some centres undefined) | inactive |
| C[C@@H]1CN([C@@H](C)CO)C(=O)c2cc(NS(C)(=O)=O)ccc2O[C@@H]1CN(C)S(=O)(=O)c1ccc(Cl)cc1 | inactive |
| C[C@H](CO)N1C[C@H](C)[C@H](CN(C)S(=O)(=O)c2cccs2)OCCCC[C@H](C)Oc2ccc(NC(=O)Nc3cccc4ccccc34)cc2C1=O | active |
| C[C@H](CO)N1C[C@H](C)[C@H](CN(C)C(=O)c2ccccc2)OCCCC[C@H](C)Oc2ccc(NC(=O)NC3CCCCC3)cc2C1=O | inactive |
| C[C@@H]1CN([C@H](C)CO)S(=O)(=O)c2ccc(-c3cncnc3)cc2O[C@H]1CN(C)C(=O)Cc1ccncc1 | inactive |
| CN(C)C(=O)c1ccc(-c2cccc(-c3nc(C(=O)NCc4ccccc4)cc4c3[C@@H](CCO)N([S@@](=O)C(C)(C)C)C4)c2)cc1 | active |
| Cc1nc2c(=O)n(C)c(=O)n(C)c2nc1Cl | active |
| COc1cc2c(N3CCN(C(=O)Nc4ccc(OC(C)C)cc4)CC3)ncnc2cc1OCCCN1CCCCC1 | inactive |
| COc1ccc(C#Cc2ccc3c(c2)[C@]2(C(=O)N3)[C@H](C(=O)Nc3nc4ccccc4s3)[C@H]3C(=O)O[C@H](c4ccccc4)[C@H](c4ccccc4)N3[C@@H]2c2ccc(O)cc2)cc1 | inactive |
| COc1ccc(CC2c3cc(OC)c(OC)cc3CC[N+]2(C)CCC(=O)OCCCCCOC(=O)CC[N+]2(C)CCc3cc(OC)c(OC)cc3C2Cc2ccc(OC)c(OC)c2)cc1OC.O=S(=O)([O-])c1ccccc1.O=S(=O)([O-])c1ccccc1 (centres undefined) | inactive |
| COCCOC(=O)C1=C(C)NC(C)=C(C(=O)OC(C)C)C1c1cccc([N+](=O)[O-])c1 (centres undefined) | inactive |
| COc1ccc(S(=O)(=O)N(C)C[C@@H]2Oc3ccc(NC(=O)c4ccncc4)cc3CC(=O)N([C@H](C)CO)C[C@H]2C)cc1 | inactive |
| O=C(N[C@H]1CC=CC[C@H](CC(=O)N(CCO)Cc2ccccc2)C(=O)N[C@H](Cc2ccccc2)COC1=O)OCC1c2ccccc2-c2ccccc21 | inactive |
| C[C@H]1CCCCO[C@H](CN(C)C(=O)c2ccccc2)[C@@H](C)CN([C@@H](C)CO)C(=O)c2cc(NC(=O)Nc3ccc(C(F)(F)F)cc3)ccc2O1 | inactive |
| C[C@@H]1CCCCO[C@@H](CN(C)C(=O)Cc2ccccc2)[C@@H](C)CN([C@@H](C)CO)C(=O)c2cc(NS(=O)(=O)c3ccc(F)cc3)ccc2O1 | inactive |
| CCOc1ccc(C(=O)Nc2ccc(N3CCN(C(=O)c4cccs4)CC3)c(Cl)c2)cc1Br | inactive |
| Cc1ccc(S(=O)(=O)Nc2cccc3c2O[C@@H](CN(C)C(=O)Nc2cccc4ccccc24)[C@H](C)CN([C@@H](C)CO)C3=O)cc1 | inactive |

| Compound | cytotoxicity call |
| --- | --- |
| Cc1cc(C(=O)Nc2cccc3c2O[C@H](CN(C)S(=O)(=O)c2cccs2)[C@H](C)CN([C@H](C)CO)C3=O)n(C)n1 | inactive |
| C[C@@H]1CN([C@H](C)CO)C(=O)Cc2cc(NC(=O)Nc3ccc(C(F)(F)F)cc3)ccc2O[C@H]1CN(C)Cc1ccc(C(=O)O)cc1 | inactive |
| Cc1noc(C)c1NC(=O)Nc1ccc2c(c1)CC(=O)N([C@H](C)CO)C[C@@H](C)[C@@H](CN(C)C(=O)Nc1cccc3ccccc13)O2 | inactive |
| COc1cccc(-c2ccc3c(c2)O[C@H](CN(C)C(=O)C2CCOCC2)[C@H](C)CN([C@H](C)CO)S3(=O)=O)c1 | inactive |
| CCOc1nc2ccccc2c(=O)n1CCO | inactive |
| CCCCC(=O)OC1CCC2C3CCc4cc(O)ccc4C3CCC12C (centres undefined) | inactive |
| C[C@@H]1CN([C@@H](C)CO)C(=O)c2cccc(NC(=O)C3CC3)c2O[C@@H]1CN(C)S(=O)(=O)c1ccc(F)cc1 | inactive |
| C[C@H](CO)N1C[C@H](C)[C@@H](CN(C)Cc2ccc(C(F)(F)F)cc2)Oc2c(NS(=O)(=O)c3ccc(Cl)cc3)cccc2C1=O | inactive |
| COCC#Cc1ccc2c(c1)O[C@H](CN(C)S(=O)(=O)c1ccc(F)cc1)[C@H](C)CN([C@@H](C)CO)S2(=O)=O | inactive |
| O=C(Nc1ccc(F)cc1)N[C@@H]1C[C@@H]2O[C@@H](CO)CC[C@@H]2O[C@@H]1CCc1ccc(-c2ccccc2)cc1 | inactive |
| C[C@H](CO)N1C[C@H](C)[C@@H](CN(C)Cc2ccncc2)OCCCC[C@H](C)Oc2ccc(NC(=O)CCC(F)(F)F)cc2C1=O | inactive |
| C=CCC[C@H](Cc1ccc(F)cc1)C(=O)OC[C@H](Cc1c[nH]c2ccccc12)NC(=O)[C@@H](CC=C)CC(=O)N[C@@H](CO)Cc1ccccc1 | active |
| C[C@H](CO)N1C[C@H](C)[C@H](CN(C)Cc2ccc(C(=O)O)cc2)Oc2ccc(NC(=O)CCN3CCOCC3)cc2C1=O | inactive |
| C[C@H](CO)N1C[C@H](C)[C@H](CN(C)Cc2ccc(Oc3ccccc3)cc2)Oc2ccc(NC(=O)Cc3cn(C)c4ccccc34)cc2C1=O | active |
| C[C@@H]1CCCCO[C@H](CN(C)C(=O)C2CCCCC2)[C@H](C)CN([C@H](C)CO)C(=O)c2cc(NS(=O)(=O)c3ccc(Cl)cc3)ccc2O1 | inactive |
| CN(Cc1ccc(/C=C/C(=O)Nc2ccc(-c3ccccc3)cc2N)cc1)CC12CC3CC(CC(C3)C1)C2 | active |
| CN1CCN(C)C2(CCN(C(=O)c3ccn[nH]3)CC2)C1=O | inactive |
| COCCOC(=O)N1C(=O)[C@@]2(c3cc(C#CCC(C(=O)OC)C(=O)OC)ccc31)[C@H](C(=O)N1CCc3cc(OC)c(OC)cc3C1)[C@H]1C(=O)O[C@H](c3ccccc3)[C@H](c3ccccc3)N1[C@@H]2c1ccccc1OCCO | inactive |
| Cc1ccc(S(=O)(=O)Nc2ccc3c(c2)C(=O)N([C@@H](C)CO)C[C@H](C)[C@@H](CN(C)C(=O)Nc2ccc(F)cc2)OCCCC[C@@H](C)O3)cc1 | inactive |
